# Assay results: the supplement of paper PMC4466140
# Target: AgAbp1
# Assay: SPOT peptide array binding signal intensity (averaged, normalized) (arbitrary units (background-subtracted, floor 0; scale differs between SH3 domains)); higher = stronger binding of the SH3 domain to the peptide
# In short: (§1)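 Spot intensities were captured after detection with anti-GST antibody, an HRP-linked anti-mouse secondary and luminol, and quantified with Genespotter. The probes were GST-fused SH3 domains from four yeast species, produced in E. coli BL21(DE3), purified on glutathione Sepharose and incubated at 10 μg/ml overnight at 4°C on cellulose-bound synthetic 15-mer peptides with cysteines replaced by serines. Binding signal is the normalized, background-subtracted spot intensity averaged over replicates, and its arbitrary units differ between domains.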
row,Binder,SPOT peptide array binding signal intensity
1,TIRRRAPLSLLESHT,77

# Target: AgBbc1
# Assay: as above
# In short: as §1
row,Binder,SPOT peptide array binding signal intensity
1,TIRRRAPLSLLESHT,20

# Target: AgBem1-D1
# Assay: as above
# In short: as §1
row,Binder,SPOT peptide array binding signal intensity
1,TIRRRAPLSLLESHT,46.5

# Target: AgBzz1-D1
# Assay: as above
# In short: as §1
row,Binder,SPOT peptide array binding signal intensity
1,TIRRRAPLSLLESHT,46

# Target: AgBzz1-D2
# Assay: as above
# In short: as §1
row,Binder,SPOT peptide array binding signal intensity
1,TIRRRAPLSLLESHT,39

# Target: AgCyk3
# Assay: as above
# In short: as §1
row,Binder,SPOT peptide array binding signal intensity
1,TIRRRAPLSLLESHT,1

# Target: AgFus1
# Assay: as above
# In short: as §1
row,Binder,SPOT peptide array binding signal intensity
1,TIRRRAPLSLLESHT,895

# Target: AgHof1
# Assay: as above
# In short: as §1
row,Binder,SPOT peptide array binding signal intensity
1,TIRRRAPLSLLESHT,47

# Target: AgHse1
# Assay: as above
# In short: as §1
row,Binder,SPOT peptide array binding signal intensity
1,TIRRRAPLSLLESHT,730

# Target: AgLsb1
# Assay: as above
# In short: as §1
row,Binder,SPOT peptide array binding signal intensity
1,TIRRRAPLSLLESHT,3.5

# Target: AgLsb4
# Assay: as above
# In short: as §1
row,Binder,SPOT peptide array binding signal intensity
1,TIRRRAPLSLLESHT,99.5

# Target: AgMyo5
# Assay: as above
# In short: as §1
row,Binder,SPOT peptide array binding signal intensity
1,TIRRRAPLSLLESHT,≤ 0

# Target: AgNbp2
# Assay: as above
# In short: as §1
row,Binder,SPOT peptide array binding signal intensity
1,TIRRRAPLSLLESHT,397

# Target: AgRvs167
# Assay: as above
# In short: as §1
row,Binder,SPOT peptide array binding signal intensity
1,TIRRRAPLSLLESHT,3

# Target: AgSho1
# Assay: as above
# In short: as §1
row,Binder,SPOT peptide array binding signal intensity
1,TIRRRAPLSLLESHT,36

# Target: AgSla1-D1-D2
# Assay: as above
# In short: as §1
row,Binder,SPOT peptide array binding signal intensity
1,TIRRRAPLSLLESHT,32

# Target: AgSla1-D3
# Assay: as above
# In short: as §1
row,Binder,SPOT peptide array binding signal intensity
1,TIRRRAPLSLLESHT,11.5

# Target: CaAbp1-D1
# Assay: as above
# In short: as §1
row,Binder,SPOT peptide array binding signal intensity
1,TIRRRAPLSLLESHT,475

# Target: CaAbp1-D2
# Assay: as above
# In short: as §1
row,Binder,SPOT peptide array binding signal intensity
1,TIRRRAPLSLLESHT,324

# Target: CaBbc1
# Assay: as above
# In short: as §1
row,Binder,SPOT peptide array binding signal intensity
1,TIRRRAPLSLLESHT,133

# Target: CaBem1-D1
# Assay: as above
# In short: as §1
row,Binder,SPOT peptide array binding signal intensity
1,TIRRRAPLSLLESHT,21.5

# Target: CaBzz1-D1
# Assay: as above
# In short: as §1
row,Binder,SPOT peptide array binding signal intensity
1,TIRRRAPLSLLESHT,40

# Target: CaBzz1-D2
# Assay: as above
# In short: as §1
row,Binder,SPOT peptide array binding signal intensity
1,TIRRRAPLSLLESHT,58.8

# Target: CaCyk3
# Assay: as above
# In short: as §1
row,Binder,SPOT peptide array binding signal intensity
1,TIRRRAPLSLLESHT,11.5

# Target: CaFus1
# Assay: as above
# In short: as §1
row,Binder,SPOT peptide array binding signal intensity
1,TIRRRAPLSLLESHT,1540

# Target: CaHof1
# Assay: as above
# In short: as §1
row,Binder,SPOT peptide array binding signal intensity
1,TIRRRAPLSLLESHT,0.5

# Target: CaHse1
# Assay: as above
# In short: as §1
row,Binder,SPOT peptide array binding signal intensity
1,TIRRRAPLSLLESHT,47.5

# Target: CaLsb1
# Assay: as above
# In short: as §1
row,Binder,SPOT peptide array binding signal intensity
1,TIRRRAPLSLLESHT,0.5

# Target: CaLsb4
# Assay: as above
# In short: as §1
row,Binder,SPOT peptide array binding signal intensity
1,TIRRRAPLSLLESHT,130

# Target: CaMyo5
# Assay: as above
# In short: as §1
row,Binder,SPOT peptide array binding signal intensity
1,TIRRRAPLSLLESHT,≤ 0

# Target: CaNbp2
# Assay: as above
# In short: as §1
row,Binder,SPOT peptide array binding signal intensity
1,TIRRRAPLSLLESHT,3410

# Target: CaRvs167
# Assay: as above
# In short: as §1
row,Binder,SPOT peptide array binding signal intensity
1,TIRRRAPLSLLESHT,19.3

# Target: CaRvs167-3
# Assay: as above
# In short: as §1
row,Binder,SPOT peptide array binding signal intensity
1,TIRRRAPLSLLESHT,28.2

# Target: CaSho1
# Assay: as above
# In short: as §1
row,Binder,SPOT peptide array binding signal intensity
1,TIRRRAPLSLLESHT,608

# Target: CaSla1-D1-D2
# Assay: as above
# In short: as §1
row,Binder,SPOT peptide array binding signal intensity
1,TIRRRAPLSLLESHT,133

# Target: CaSla1-D3
# Assay: as above
# In short: as §1
row,Binder,SPOT peptide array binding signal intensity
1,TIRRRAPLSLLESHT,≤ 0

# Target: ScAbp1
# Assay: as above
# In short: as §1
row,Binder,SPOT peptide array binding signal intensity
1,TIRRRAPLSLLESHT,97
